PubChem BioAssay AID463173 (ICCB-Longwood Screening Facility, Harvard Medical School, 2010)
The campaign covered roughly 52,000 compounds. About 4,300 (8.3%) were called active. Many of the other results were omitted from the sample, so actives are more common in it than they were. Unmarked numbers belong to inactive results. Cut-off read from the data, not from the text of the source: active = survival mostly below about 52% (no sharp cut-off); inactive = mostly above about 56%.

test system: DeltatarO mutant; experiment: S. aureus survival, RN4220 and DeltatarO strains – OD600, teichoic acid synthesis inhibitors, primary screen (AID 463173); conditions: S. aureus RN4220 wild type/DeltatarO growth, OD600, 18 h, active compounds read low, screened at 18.75 µg/mL (by protocol)

| Compound | survival |
| --- | --- |
| CSCCC(NS(=O)(=O)c1cccs1)C(=O)Nc1ccc(C)c(Cl)c1 (configuration not stated) | 74% |
| COc1ccccc1CNC(=O)CCC1N=C2c3ccccc3N=C(SCc3cccc(Cl)c3)N2C1=O (configuration not stated) | 49% |
| COc1ccc(CNC(=O)CSCc2nc(-c3ccccc3F)oc2C)cc1 | 67% |
| O=S(=O)(Nc1ccc(-c2ccc(N3CCCC3)nn2)cc1)c1ccccc1Cl | 66% |
| COc1ccc2cc3cc(C(=O)NCc4ccc(C)cc4)oc3nc2c1 | 83% |
| COc1cccc(Nc2nc3cc(Cl)c(Cl)cc3nc2-n2nc(C)cc2C)c1 | 98% |
| CCc1nc2cccnc2n1-c1ccc(CC(=O)Nc2ccc(C)cc2)cc1 | 78% |
| CCOc1ccc(S(=O)(=O)Nc2cccc(-c3ccc(N4CCC(C)CC4)nn3)c2)cc1 | 86% |
| COc1ccc(OC)c(CNC(=O)c2c3c(nc4ccccc24)C(=O)N(C2CCCCC2)C3)c1 | 93% |
| CCOC(=O)c1cc2c(=O)n3ccccc3nc2n(CC2CCCO2)c1=NC(=O)c1ccc(C)cc1 (configuration not stated) | 101% |
| Cc1ccc(NC(=O)CCN2C(=O)c3ccccc3Sc3ncccc32)c(Cl)c1 | 74% |
| CCCCn1c(SCC(=O)c2ccccc2)nc2c(sc3ccccc32)c1=O | 17% (active) |
| Cc1nn2c(-c3ccco3)ccnc2c1-c1ccc(Cl)cc1 | 94% |
| COCCCn1c(-c2ccc(S(=O)(=O)N3CCOCC3)cc2)csc1=Nc1ccccc1 | 52% (active) |
| COc1cccc(NC(=O)c2cc3c(=O)n(Cc4cccnc4)ccc3nc2C)c1 | 101% |
| O=C(CCCn1c(=O)c2cccn2c2cccnc21)NCCc1ccc(Cl)cc1 | 63% |
| CC1CCC(NC(=O)CN2CCC(n3nnc4ccccc43)CC2)CC1 (configuration not stated) | 76% |
| Cc1cccc(C(=O)NC2(C(F)(F)F)N=C(c3ccccc3)N(C3CCCCC3)C2=O)c1 (configuration not stated) | 68% |
| COc1cc(OC)c(NC(=O)CCCn2nc(C)c3c(C)n(-c4ccccc4)nc3c2=O)cc1Cl | 32% (active) |
| CCCSc1ncc(Cl)c(C(=O)N2CCN(c3ccc(OC)cc3)CC2)n1 | 49% |
| CCS/C=C/C#CC1(O)CCCCC1 | 90% |
| CCCNC(=O)Cn1ncc2c3ccccc3n(CCC)c2c1=O | 128% |
| Cc1ccc(C(=O)C2=C(O)C(=O)N(CCc3ccccc3)C2c2ccncc2)o1 (configuration not stated) | 103% |

| Compound | survival |
| --- | --- |
| Cc1c(Cl)ccc2sc(N3CCN(C(=O)CCS(=O)(=O)c4ccc(F)cc4)CC3)nc12 | 0% (active) |
| COc1ccc(-c2nc(SCC(=O)NC3CCCC3)c(-c3ccccc3)[nH]2)cc1OC | 65% |
| CCOc1ccc(NC(=O)Cn2c(=O)oc3cc(S(=O)(=O)N4CCCCCC4)ccc32)cc1 | 75% |
| Cc1[nH]c2ccc(Br)cc2c1CCNC(=O)c1cc2ccccc2oc1=O | 32% (active) |
| CCN(C(=O)CCS(=O)(=O)c1cccc2nsnc12)c1cccc(C)c1 | 74% |
| CCCSc1nnc(NC(=O)c2cc(=O)c3ccccc3o2)s1 | 38% (active) |
| Cc1ccc(NC(=O)CSc2nc(C)c(Cc3ccccc3)c(=O)[nH]2)cc1C | 84% |
| CCOc1ccc(Nc2c(S(=O)(=O)c3ccccc3)cnc3ccc(CC)cc23)cc1 | 34% (active) |
| Cc1ccc(CCNC(=O)CCc2cn(Cc3ccccc3C)c3ccccc23)cc1 | 68% |
| Cc1cccc(CNC(=O)CS(=O)(=O)c2cccc3nsnc23)c1 | 78% |
| O=C(NCCc1ccccc1)c1cnc2sc(N3CCOCC3)nn2c1=O | 100% |
| CCCCCn1c(=O)[nH]c2cc(C(=O)N3CCN(c4cccc(OC)c4)CC3)ccc2c1=O | 55% (active) |
| O=C(Nc1ccc(S(=O)(=O)N2CCCCC2)cc1)C1CCCCC1 | 97% |
| COC(=O)C1=C(C)NC(=O)CC1c1ccccc1 (configuration not stated) | 105% |
| CCc1nnc2c3ccccc3nc(Nc3ccc(F)c(Cl)c3)n12 | 62% |
| COc1ccc(N2CCN(S(=O)(=O)c3ccc4c(c3)C(C(C)C)C(=O)N4)CC2)cc1 (configuration not stated) | 125% |
| CCCCSc1nc(O)c(CCC(C)C)c(=O)[nH]1 | 60% |
| N#CCN(CC#N)C(=O)c1cc(-c2ccccc2)nc2ccccc12 | 89% |
| CCOc1ccccc1CNC(=O)c1ccc2nc(Cc3ccc(OC)cc3)oc2c1 | 73% |
| COc1cc(C(=O)Nc2cccc(OCc3cc(=O)n4cc(C)sc4n3)c2)cc(OC)c1OC | 90% |
| NC(=O)CC(c1ccccc1)c1ccc2c(c1)OCO2 (configuration not stated) | 97% |
| O=C(COc1ccccc1)Nc1nnc(S(=O)(=O)N2CCCC2)s1 | 39% (active) |
| Cc1cccc(-n2ncc3c(N4CCN(CCO)CC4)ncnc32)c1 | 83% |

| Compound | survival |
| --- | --- |
| CCOc1ccc(/C=C/c2nc(C#N)c(N3CCN(CC)CC3)o2)cc1 | 70% |
| Cc1ccc2onc(CC(=O)Nc3ccc(C(C)C)cc3)c2c1 | 46% (active) |
| COc1ccc(-c2nn(C)c3sc(C(=O)N4CCN(c5cccc(Cl)c5)CC4)cc23)cc1OC | 54% (active) |
| Cc1ccc(OCc2cc(=O)n3c4c(sc3n2)CCCC4)cc1C | 82% |
| O=C(Cn1c(=O)nc(-c2ccccc2)c2ccccc21)Nc1ccc(Cl)c(C(F)(F)F)c1 | 90% |
| O=S(=O)(Nc1ccc2oc3c(c2c1)CCCC3)c1cc(Cl)ccc1Cl | 33% (active) |
| CC(=O)c1cc2c(cc1N/C(=N/S(=O)(=O)c1ccc(C)cc1)c1ccccc1)OCO2 | 74% |
| CCN1CCc2c(sc(NC(=O)c3ccc(S(=O)(=O)N(C)C4CCCCC4)cc3)c2C(N)=O)C1 | 80% |
| Cc1ccc(OCCSc2nc3ccccc3n2CC(=O)NC(C)C)cc1 | 52% |
| CC(=O)Nc1cccc(NC(=O)CSc2ccc(-c3sc(-c4ccccc4)nc3C)nn2)c1 | -14% (active) |
| Cc1ccc(C)c(NC(=O)Nc2csc3c2CCCC3)c1 | 75% |
| CC1CCN(c2nc3c(S(=O)(=O)c4ccccc4)nnn3c3ccc(Cl)cc23)CC1 | 69% |
| COc1ccc(-c2noc(CSc3nnc(C)n3-c3ccc(C)cc3)n2)cc1OC | 59% |
| CC(=O)c1cccc(NC(=O)c2ccc3nc(Cc4ccccc4)oc3c2)c1 | 63% |
| CC1=C(c2ccc(Cl)cc2)S(=O)(=O)N=C1N1CCC(C(=O)NCCc2ccco2)CC1 | 81% |
| CCOc1ccc(-c2cc(C(=O)NCc3ccc(OCC)c(OC)c3)[nH]n2)cc1 | 85% |
| COc1ccccc1NC(=O)c1sc2nc3c(cc2c1N)CN(Cc1ccccc1)CC3 | 101% |
| Cc1ccc(-n2ncc3c(Nc4cccc(C)c4C)ncnc32)cc1 | 94% |
| Cc1cccc(C(=O)n2nc(-c3cccnc3)nc2NCc2ccc(F)cc2)c1 | 54% |
| Cc1cc(Cl)ccc1NC(=O)CSc1nc2c(c(=O)[nH]1)CCC2 | 80% |
| CCCCn1cnc2cc(NCc3ccccc3Cl)ccc21 | -16% (active) |
| CC(C)(C)c1ccc(OCC(=O)NC(Cc2c[nH]c3ccccc23)C(=O)O)cc1 (configuration not stated) | 56% |
| CCOC(=O)CC(NC(=O)Cn1nnc(-c2ccc(C(F)(F)F)cc2)n1)c1ccccc1Cl (configuration not stated) | 73% |

| Compound | survival |
| --- | --- |
| CCS(=O)(=O)N1CCc2cc(C(=O)NCc3ccc(Cl)cc3)ccc21 | 92% |
| COC(=O)c1cccc(CN2C(=O)SC(Nc3ccccc3C)C2=O)c1 (configuration not stated) | 133% |
| Cn1c(=O)c2c(-c3ccccc3)n3c(c2n(C)c1=O)C(c1ccc([N+](=O)[O-])cc1)Nc1ccccc1-3 (configuration not stated) | 34% (active) |
| CC1CN(C(=O)N2CCC(C(=O)NCCC3=CCCCC3)CC2)c2cc(Cl)ccc2O1 (configuration not stated) | 65% |
| CCOc1ccc(-c2cc(NC(=O)c3cccc(Cl)c3)c(C(=O)OC)s2)cc1 | 77% |
| Cc1ccc(C(=O)N2CCC(C(=O)O)CC2)cc1 | 90% |
| CCn1c2ccccc2c2cc(NC(=O)COc3ccc(C)c(C)c3)ccc21 | 119% |
| COc1ccccc1NC(=O)CCS(=O)(=O)c1cc2c3c(c1)CCN3C(=O)CC2 | 99% |
| COc1ccc2cc(CN(Cc3nnnn3Cc3ccccc3)C3CCCC3)c(=O)[nH]c2c1 | 96% |
| COc1cccc(-n2c(-c3ccc(Cl)cc3)cc3c2CC(C)(C)CC3=O)c1 | 35% (active) |
| Cc1ccc(C)c(N2CCN(C(=O)CCc3nnc4n(C)c(=O)c5ccccc5n34)CC2)c1 | 95% |
| Cn1nc(C(=O)N2CCN(c3ccccc3F)CC2)c2c1-c1ccccc1SC2 | 32% (active) |
| Cc1ccc(-c2noc(CNC(=O)COc3cc(C)c(Br)c(C)c3)n2)cc1 | 80% |
| COc1ccc(Nc2ncc(C(=O)Nc3cc(C)ccc3OC)c3ccccc23)cc1 | 50% |
| CCOc1ccc(NC(=O)c2ccc3c(SCC(=O)O)c4c(nc3c2)CCC4)cc1 | 90% |
| COc1ccc(-c2ccc(=O)n(CC(=O)Nc3ccc(N(C)C)cc3)n2)cc1 | 90% |
| CCC(=O)Nc1ccccc1-c1nc2ccccc2n(CC(=O)c2ccc(C)cc2)c1=O | 50% |
| Cc1ccc(Nc2c(-c3ccc(C)s3)nc3ncccn23)cc1 | 9% (active) |
| Cc1cc(F)ccc1S(=O)(=O)Nc1ccc(O)c(Sc2ncn[nH]2)c1 | 111% |
| Cc1c(Cl)cccc1NC(=O)CSc1nc2ncccc2o1 | 6% (active) |
| C=C(C)Cn1c(=O)c2c(nc3n2CCN3c2cc(C)cc(C)c2)n(C)c1=O | 81% |
| CC(=O)N1CCCc2cc(S(=O)(=O)N3CCCCC3)ccc21 | 47% (active) |
| CCn1cc(C(=O)NCCc2ccc(C)cc2)c(=O)c2cc(S(=O)(=O)N3CCc4ccccc4C3)ccc21 | 67% |
